# Test results: PubChem BioAssay (EPA / NIEHS)
# Several values for one entry are separate records, joined by “and”; a condition that tells them apart may be missing. Equal values may be shown once. Results filed as inconclusive are left out. Activity calls are given as the source filed them. Rule for the calls, unless noted: active = hit-call score of the fitted dose curve at least 0.9, where 1 is the maximum; inconclusive = response in the unintended direction; inactive = score below 0.9.
# Tests used:
# [1] = target: Agonist Androgen Response Element (ARE), AR (gene 367) (UniProt P10275); experiment: OT_AR_ARELUC_AG_1440: Odyssey Thera (OT) 24-hour CHO-K1 Luciferase Assay for Agonist Androgen Response Element (ARE) (AID 2283379)
# In short: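 Gain-of-signal reporter endpoint: cells (CHO-K1, hamster) are treated 24 h, luciferin/ATP reagent added, and luminescence compared with DMSO baseline.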
# [2] = target: Estrogen receptor beta (Homo sapiens) (UniProt Q92731); experiment: OT_ER_ERbERb_1440: Odyssey Thera (OT) 24-hour HEK293T Protein-Complementation Assay for Estrogen Receptor-beta/-beta Homodimer (AID 2283380);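 note: scored as signal increase over DMSO baseline for both agonists and antagonists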
# In short: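 HEK293T cells stably expressing ER beta LBD (aa 310-547) homodimer fragment-complementation reporter, dosed 24 h. Cells formaldehyde-fixed, Draq5-stained; gain in nuclear (agonist) or nuclear plus cytoplasmic (antagonist) fluorescence versus DMSO read by laser scanning cytometry.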
# [3] = target: Estrogen receptor (Homo sapiens) (UniProt P03372); experiment: OT_ERa_GFPERaERE_0480: Odyssey Thera (OT) 8-hour HeLa Transcription Induction Assay for Estrogen Receptor (AID 2283381; active = hit-call score of the fitted dose curve at least 0.9, where 1 is the maximum; inactive = score below 0.9)
# In short: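 GFP-ERE reporter, HeLa, 8 h exposure. Readout: fluorescence microscopy, high-content image analysis. Fit direction positive vs DMSO negative control.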
# [4] = target: Estrogen receptor (Homo sapiens) (UniProt P03372); experiment: OT_ERa_GFPERaERE_0120: Odyssey Thera (OT) 2-hour HeLa Transcription Induction Assay for Estrogen Receptor (AID 2283382)
# In short: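 Fluorescence microscopy read-out: inducible fluorescent protein reporter in HeLa cells, imaged 2 h post-dose. Signal increase over DMSO negative control fitted as single primary endpoint via high content image analysis.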
# [5] = target: Peroxisome proliferator-activated receptor gamma (Homo sapiens) (UniProt P37231); experiment: OT_PPARg_PPARgSRC1_0480: Odyssey Thera (OT) 8-hour Protein-Complementation Assay for Peroxisome Proliferator-activated Receptor Gamma / SRC-1 Co-activator (AID 2283387)
# In short: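 Protein-fragment complementation of split Venus YFP reports PPARg/SRC-1 interaction in HEK293T (transfected 48 h before treatment), exposed 8 h. Readout: N/C fluorescence ratio at 488 nm from imaging, Draq5 for segmentation, positive fit relative to DMSO.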
# [6] = target: Peroxisome proliferator-activated receptor gamma (Homo sapiens) (UniProt P37231); experiment: OT_PPARg_PPARgSRC1_1440: Odyssey Thera (OT) 24-hour Protein-Complementation Assay for Peroxisome Proliferator-activated Receptor Gamma/ SRC-1 Co-activator (AID 2283388)
# In short: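 HEK293T cells transiently transfected with PPARg and SRC-1 fused via (Gly4Ser)2 linker to split Venus YFP fragments (IFP1/IFP2) were dosed 24 h; fixed, Draq5-stained, imaged at 488/635 nm; nuclear/cytoplasmic fluorescence ratio scored versus DMSO baseline, gain-of-signal.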
# [7] = target: human Norepinephrine Transporter (NET), SLC6A2 (gene 6530) (UniProt P23975); experiment: NVS_TR_hNET: NovaScreen (NVS) Transporter Assay for human Norepinephrine Transporter (NET) (AID 2283377);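 note: cell-free membrane protein extracted from CHO cells expressing human NET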;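 for AC50: displacement of radioligand from human NET seen as loss of scintillation signal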
# In short: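 CHO cell extracts expressing the transporter; tritiated or iodinated tracer displaced competitively; filtration plus scintillation readout at 1 h. Single-point duplicates at 25 uM, concentration series for follow-up; activity = signal drop relative to DMSO.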
# [8] = target: human Dopamine Transporter (DAT), SLC6A3 (gene 6531) (UniProt Q01959); experiment: NVS_TR_hDAT: NovaScreen (NVS) Transporter Assay for human Dopamine Transporter (DAT) (AID 2283374);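 note: activity means loss of bound radioligand signal relative to DMSO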
# In short: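 hDAT membranes + tritiated/iodinated radioligand, competitive displacement; 1 h; filter scintillation readout. Single conc 25 uM (duplicate), then conc-response for actives. DMSO = negative control.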
# [9] = target: Retinoic acid receptor RXR-alpha (Homo sapiens) (UniProt P19793); experiment: OT_NURR1_NURR1RXRa_0480: Odyssey Thera (OT) 8-hour HEK293T Protein Complementation Assay for Nurr1/retinoid X receptor (RXR) (AID 2283385)
# In short: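 Read-out: fluorescence from protein-fragment complementation between Nurr1 and RXRα in human HEK293T cells, 8 h after dosing. DMSO served as negative control; increased signal counted as activity.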
# [10] = target: rat Serotonin Transporter (SERT), Slc6a4 (gene 25553) (UniProt P31652); experiment: NVS_TR_rSERT: NovaScreen (NVS) Transporter Assay for rat Serotonin Transporter (SERT) (AID 2283375)
# In short: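 Rat forebrain membranes were incubated with test chemical for 1 hour; radioligand binding to SERT was measured by filter-based scintillation counting. Primary screen ran in duplicate at 25 uM, with actives followed up in concentration series; DMSO served as negative control.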
# Chain of Retinoic acid receptor RXR-alpha (Homo sapiens) (P19793 whole entry, looked up, the tested form may be a part): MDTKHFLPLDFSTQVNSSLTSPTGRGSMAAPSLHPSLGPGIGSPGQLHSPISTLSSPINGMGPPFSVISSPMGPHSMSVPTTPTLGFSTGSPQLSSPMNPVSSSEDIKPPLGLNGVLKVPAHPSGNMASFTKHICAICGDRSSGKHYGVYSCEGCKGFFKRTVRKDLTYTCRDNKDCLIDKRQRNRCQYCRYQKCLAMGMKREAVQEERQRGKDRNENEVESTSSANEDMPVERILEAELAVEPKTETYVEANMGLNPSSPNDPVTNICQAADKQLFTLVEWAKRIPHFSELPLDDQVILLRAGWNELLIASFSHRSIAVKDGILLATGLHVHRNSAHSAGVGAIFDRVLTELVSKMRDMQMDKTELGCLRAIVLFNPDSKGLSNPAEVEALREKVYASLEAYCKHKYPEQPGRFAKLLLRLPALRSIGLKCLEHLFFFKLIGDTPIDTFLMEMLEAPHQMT
# Chain of human Dopamine Transporter (DAT), SLC6A3 (gene 6531) (Q01959 whole entry, looked up): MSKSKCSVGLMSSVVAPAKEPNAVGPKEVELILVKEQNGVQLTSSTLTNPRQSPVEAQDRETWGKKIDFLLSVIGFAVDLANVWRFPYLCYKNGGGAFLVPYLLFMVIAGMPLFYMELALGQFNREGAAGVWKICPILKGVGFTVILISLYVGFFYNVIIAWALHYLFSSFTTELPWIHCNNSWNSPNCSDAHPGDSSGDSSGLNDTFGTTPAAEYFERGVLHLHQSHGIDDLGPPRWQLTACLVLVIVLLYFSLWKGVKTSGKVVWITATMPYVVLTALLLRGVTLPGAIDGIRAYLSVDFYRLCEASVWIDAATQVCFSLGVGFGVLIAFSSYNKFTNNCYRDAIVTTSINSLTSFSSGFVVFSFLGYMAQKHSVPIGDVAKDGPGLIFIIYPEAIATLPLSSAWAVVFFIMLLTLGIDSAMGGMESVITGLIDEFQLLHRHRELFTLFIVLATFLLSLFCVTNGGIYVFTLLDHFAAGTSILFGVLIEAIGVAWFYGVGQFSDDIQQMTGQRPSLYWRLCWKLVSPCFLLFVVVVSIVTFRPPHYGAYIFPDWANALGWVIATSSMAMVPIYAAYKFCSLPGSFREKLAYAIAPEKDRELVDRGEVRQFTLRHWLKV
# Chain of Estrogen receptor beta (Homo sapiens) (Q92731 whole entry, looked up, the tested form may be a part): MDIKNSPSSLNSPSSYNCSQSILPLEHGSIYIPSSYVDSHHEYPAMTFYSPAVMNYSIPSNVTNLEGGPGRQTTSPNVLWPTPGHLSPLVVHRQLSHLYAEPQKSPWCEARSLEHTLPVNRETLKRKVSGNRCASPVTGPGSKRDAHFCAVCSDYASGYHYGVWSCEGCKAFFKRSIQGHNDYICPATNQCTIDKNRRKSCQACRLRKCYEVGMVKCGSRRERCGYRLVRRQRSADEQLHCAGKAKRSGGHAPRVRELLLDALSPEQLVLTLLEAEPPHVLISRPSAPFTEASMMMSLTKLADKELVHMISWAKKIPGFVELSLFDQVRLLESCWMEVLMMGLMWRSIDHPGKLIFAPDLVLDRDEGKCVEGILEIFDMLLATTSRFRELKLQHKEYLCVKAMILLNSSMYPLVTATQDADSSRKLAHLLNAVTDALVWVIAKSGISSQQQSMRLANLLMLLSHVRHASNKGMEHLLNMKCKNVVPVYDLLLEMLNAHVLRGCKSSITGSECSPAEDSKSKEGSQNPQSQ
# Chain of Estrogen receptor (Homo sapiens) (P03372 whole entry, looked up): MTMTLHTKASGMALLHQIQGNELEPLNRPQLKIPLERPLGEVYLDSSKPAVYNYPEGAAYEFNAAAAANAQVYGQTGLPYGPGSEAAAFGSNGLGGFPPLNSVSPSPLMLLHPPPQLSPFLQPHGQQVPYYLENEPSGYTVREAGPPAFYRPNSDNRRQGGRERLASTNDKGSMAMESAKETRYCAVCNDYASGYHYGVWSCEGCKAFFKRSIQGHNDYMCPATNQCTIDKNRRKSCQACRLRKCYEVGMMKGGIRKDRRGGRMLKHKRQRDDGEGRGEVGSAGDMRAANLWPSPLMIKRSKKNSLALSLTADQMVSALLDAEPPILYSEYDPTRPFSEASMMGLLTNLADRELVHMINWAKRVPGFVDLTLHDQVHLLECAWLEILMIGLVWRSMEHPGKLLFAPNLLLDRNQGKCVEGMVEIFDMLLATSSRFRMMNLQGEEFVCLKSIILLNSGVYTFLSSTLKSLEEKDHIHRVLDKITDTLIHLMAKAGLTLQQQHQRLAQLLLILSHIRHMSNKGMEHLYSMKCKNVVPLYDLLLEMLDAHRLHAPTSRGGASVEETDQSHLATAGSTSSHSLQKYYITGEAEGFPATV
# Chain of human Norepinephrine Transporter (NET), SLC6A2 (gene 6530) (P23975 whole entry, looked up): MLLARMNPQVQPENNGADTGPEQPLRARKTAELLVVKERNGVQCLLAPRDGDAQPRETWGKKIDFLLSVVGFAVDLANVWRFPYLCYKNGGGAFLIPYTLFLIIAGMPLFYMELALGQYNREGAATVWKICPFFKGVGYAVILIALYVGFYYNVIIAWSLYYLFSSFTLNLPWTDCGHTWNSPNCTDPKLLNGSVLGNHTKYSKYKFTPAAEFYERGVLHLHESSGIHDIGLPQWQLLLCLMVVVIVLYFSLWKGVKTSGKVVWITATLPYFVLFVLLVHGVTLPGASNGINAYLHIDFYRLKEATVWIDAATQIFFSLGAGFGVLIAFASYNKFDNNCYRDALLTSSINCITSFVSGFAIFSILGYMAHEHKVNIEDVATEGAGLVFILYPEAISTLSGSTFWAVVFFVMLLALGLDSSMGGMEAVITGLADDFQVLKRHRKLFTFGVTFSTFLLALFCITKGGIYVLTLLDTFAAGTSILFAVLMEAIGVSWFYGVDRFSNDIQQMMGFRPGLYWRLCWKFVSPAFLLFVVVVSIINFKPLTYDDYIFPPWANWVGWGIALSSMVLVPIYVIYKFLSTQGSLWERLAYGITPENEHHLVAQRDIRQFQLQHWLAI
# Chain of Peroxisome proliferator-activated receptor gamma (Homo sapiens) (P37231 whole entry, looked up, the tested form may be a part): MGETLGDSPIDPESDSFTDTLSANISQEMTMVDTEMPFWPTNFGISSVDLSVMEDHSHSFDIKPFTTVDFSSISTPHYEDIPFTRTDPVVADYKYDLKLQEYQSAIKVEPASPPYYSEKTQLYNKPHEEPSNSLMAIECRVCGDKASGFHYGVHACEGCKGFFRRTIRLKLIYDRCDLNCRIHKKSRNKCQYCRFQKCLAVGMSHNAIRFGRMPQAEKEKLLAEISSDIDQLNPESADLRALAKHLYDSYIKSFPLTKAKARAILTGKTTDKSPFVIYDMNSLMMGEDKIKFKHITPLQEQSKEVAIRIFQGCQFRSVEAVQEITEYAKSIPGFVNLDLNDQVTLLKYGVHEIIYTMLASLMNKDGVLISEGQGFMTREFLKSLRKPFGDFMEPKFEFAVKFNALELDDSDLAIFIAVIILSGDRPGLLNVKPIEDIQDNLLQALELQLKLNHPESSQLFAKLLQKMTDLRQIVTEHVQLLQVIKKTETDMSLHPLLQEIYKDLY
# Chain of Agonist Androgen Response Element (ARE), AR (gene 367) (P10275 whole entry, looked up): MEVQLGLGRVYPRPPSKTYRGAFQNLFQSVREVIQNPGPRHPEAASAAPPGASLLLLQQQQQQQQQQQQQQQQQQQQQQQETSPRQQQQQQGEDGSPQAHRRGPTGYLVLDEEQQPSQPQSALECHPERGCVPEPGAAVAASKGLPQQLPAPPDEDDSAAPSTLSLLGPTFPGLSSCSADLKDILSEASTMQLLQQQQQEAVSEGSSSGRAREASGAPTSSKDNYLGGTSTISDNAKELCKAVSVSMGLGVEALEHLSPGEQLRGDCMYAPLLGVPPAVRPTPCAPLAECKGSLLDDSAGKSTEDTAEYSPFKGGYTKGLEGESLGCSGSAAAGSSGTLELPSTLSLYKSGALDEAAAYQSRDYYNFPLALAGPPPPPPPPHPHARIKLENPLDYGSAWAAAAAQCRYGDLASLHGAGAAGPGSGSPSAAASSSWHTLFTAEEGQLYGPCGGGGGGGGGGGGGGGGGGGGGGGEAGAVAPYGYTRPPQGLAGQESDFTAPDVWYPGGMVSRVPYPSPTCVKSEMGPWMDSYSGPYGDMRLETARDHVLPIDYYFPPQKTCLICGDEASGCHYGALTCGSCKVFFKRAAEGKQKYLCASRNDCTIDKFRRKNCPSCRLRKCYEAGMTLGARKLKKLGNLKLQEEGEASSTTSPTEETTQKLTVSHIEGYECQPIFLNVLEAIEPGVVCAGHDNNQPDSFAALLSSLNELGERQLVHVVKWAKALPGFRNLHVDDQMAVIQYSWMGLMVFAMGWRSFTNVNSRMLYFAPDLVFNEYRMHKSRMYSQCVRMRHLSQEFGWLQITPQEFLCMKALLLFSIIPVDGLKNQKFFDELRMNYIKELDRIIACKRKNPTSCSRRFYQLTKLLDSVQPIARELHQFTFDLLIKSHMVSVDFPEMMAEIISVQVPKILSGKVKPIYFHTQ
# Chain of rat Serotonin Transporter (SERT), Slc6a4 (gene 25553) (P31652 whole entry, looked up): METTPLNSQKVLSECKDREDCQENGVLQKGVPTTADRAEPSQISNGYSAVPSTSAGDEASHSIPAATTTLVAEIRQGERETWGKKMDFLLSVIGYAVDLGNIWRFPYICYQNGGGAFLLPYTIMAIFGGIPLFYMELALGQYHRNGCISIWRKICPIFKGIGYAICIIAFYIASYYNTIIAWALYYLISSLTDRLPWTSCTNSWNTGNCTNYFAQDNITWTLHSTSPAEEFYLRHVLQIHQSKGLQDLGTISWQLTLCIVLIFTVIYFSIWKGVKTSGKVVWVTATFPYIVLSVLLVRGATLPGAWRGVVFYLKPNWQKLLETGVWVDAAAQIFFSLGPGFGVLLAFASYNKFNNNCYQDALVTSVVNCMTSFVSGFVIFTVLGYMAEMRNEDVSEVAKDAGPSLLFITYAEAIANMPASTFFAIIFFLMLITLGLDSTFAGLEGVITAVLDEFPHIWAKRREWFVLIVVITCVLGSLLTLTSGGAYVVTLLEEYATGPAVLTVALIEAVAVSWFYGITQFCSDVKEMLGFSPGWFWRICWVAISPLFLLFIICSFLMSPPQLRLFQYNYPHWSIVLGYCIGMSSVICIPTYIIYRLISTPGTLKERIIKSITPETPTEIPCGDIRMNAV
smiles,measurement,setting,value
CCCCc1ccc2ccccc2c1S(=O)(=O)O,AC50,[1],13.3 µM (active)
same,outcome,[2],inactive
same,outcome,[3],inactive
same,outcome,[4],inactive
same,outcome,[5],inactive
same,outcome,[6],inactive
CC(O)COc1ccccc1 (configuration not stated),outcome,[7],inactive
same,outcome,[1],inactive
same,outcome,[2],inactive
same,outcome,[5],inactive
same,outcome,[6],inactive
O=C(c1ccccc1)c1ccccc1,outcome,[8],inactive
same,outcome,[1],inactive
same,outcome,[9],inactive
CN(Cc1cnc2nc(N)nc(N)c2n1)c1ccc(C(=O)N[C@@H](CCC(=O)O)C(=O)O)cc1,AC50,[8],6.69 µM (active)
same,outcome,[7],inactive
same,outcome,[1],inactive
same,outcome,[2],inactive
same,outcome,[3],inactive
same,outcome,[4],inactive
same,outcome,[9],inactive
same,outcome,[5],inactive
same,outcome,[6],inactive
COc1cc([N+](=O)[O-])ccc1N,outcome,[1],inactive
same,AC50,[2],28.4 µM (active)
same,outcome,[3],inactive
same,outcome,[4],inactive
same,outcome,[9],inactive
same,outcome,[6],inactive
CCCCCCCCCCCCCCC,outcome,[7],inactive
same,outcome,[2],inactive
same,outcome,[9],inactive
Cc1cc(C(=C2C=CC(=Nc3ccc(S(=O)(=O)O)cc3)C=C2)c2ccc(Nc3ccc(S(=O)(=O)O)cc3)cc2)cc(S(=O)(=O)O)c1N,outcome,[1],inactive
same,outcome,[2],inactive
same,outcome,[3],inactive
same,outcome,[4],inactive
same,outcome,[5],inactive
same,outcome,[6],inactive
CC(=O)Nc1ccc(O)cc1,outcome,[1],inactive
same,outcome,[2],inactive
same,outcome,[5],inactive
same,outcome,[6],inactive
N=C(N)c1ccc(OCCCCCOc2ccc(C(=N)N)cc2)cc1,AC50,[8],4.11 µM (active)
same,AC50,[7],725 nM (active)
same,outcome,[3],inactive
same,outcome,[4],inactive
same,outcome,[9],inactive
same,outcome,[5],inactive
same,outcome,[6],inactive
CN(C)c1ccc(C(=C2C=CC(=[N+](C)C)C=C2)c2ccccc2)cc1,AC50,[8],6.41 µM (active) and 3.13 µM (active)
same,AC50,[7],18.3 µM (active) and 5.15 µM (active)
CN(C)CCOC(c1ccccc1)c1ccccc1,AC50,[10],12.6 µM (active)
same,outcome,[1],inactive
same,outcome,[2],inactive
same,outcome,[3],inactive
same,outcome,[4],inactive
same,outcome,[9],inactive
